# Mtb FBA inh – inhibits M. tuberculosis FBA enzyme; P9WQA3; purified M. tuberculosis FBA, fluorescence read-out; inhibition, % at 1 µM; actives 2.3% (n = 360,000); AID 588726; in the data active = inhibition above about 27%;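 note: 0% = vehicle and 100% = reference inhibitor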
# GDH-TPI inh – counter-screen for M. tuberculosis FBA inhibitors: GDH-TPI coupled enzymes. actives 1.2% (n = 360,000). GDH-TPI coupled enzyme counterscreen, NADH absorbance. inhibition, % at 4.8 µM; in the data active = inhibition above about 30%;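 note: 0% = DMSO wells and 100% = wells lacking the enzyme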
# BoNT-F LC inh – blocks Botulinum neurotoxin F light chain protease | Multiplex microsphere protease cleavage assay, flow cytometry | inhibition, % at 10 µM | actives 0.22% (n = 360,000) | AID 588497; in the data active = inhibition above about 35%, passing the limit was not always enough; inconclusive = no clear call, values can overlap the other calls; note: plate controls were buffer without enzyme for full effect and enzyme alone for no effect
# BoNT-A LC inh2 – inhibitors of Botulinum neurotoxin A light chain protease; multiplex microsphere protease substrate cleavage, flow cytometry; inhibition, % at 10 µM; actives 0.17% (n = 360,000); AID 588499; note: plate controls were buffer without enzyme for full effect and enzyme alone for no effect
# Anthrax LF prot – blocks Bacillus anthracis lethal factor protease; multiplex microsphere protease cleavage assay, LF; inhibition, % at 10 µM; actives 0.12% (n = 360,000); note: plate controls were buffer without enzyme for full effect and enzyme alone for no effect
# Target sequence (P15917 whole entry, looked up): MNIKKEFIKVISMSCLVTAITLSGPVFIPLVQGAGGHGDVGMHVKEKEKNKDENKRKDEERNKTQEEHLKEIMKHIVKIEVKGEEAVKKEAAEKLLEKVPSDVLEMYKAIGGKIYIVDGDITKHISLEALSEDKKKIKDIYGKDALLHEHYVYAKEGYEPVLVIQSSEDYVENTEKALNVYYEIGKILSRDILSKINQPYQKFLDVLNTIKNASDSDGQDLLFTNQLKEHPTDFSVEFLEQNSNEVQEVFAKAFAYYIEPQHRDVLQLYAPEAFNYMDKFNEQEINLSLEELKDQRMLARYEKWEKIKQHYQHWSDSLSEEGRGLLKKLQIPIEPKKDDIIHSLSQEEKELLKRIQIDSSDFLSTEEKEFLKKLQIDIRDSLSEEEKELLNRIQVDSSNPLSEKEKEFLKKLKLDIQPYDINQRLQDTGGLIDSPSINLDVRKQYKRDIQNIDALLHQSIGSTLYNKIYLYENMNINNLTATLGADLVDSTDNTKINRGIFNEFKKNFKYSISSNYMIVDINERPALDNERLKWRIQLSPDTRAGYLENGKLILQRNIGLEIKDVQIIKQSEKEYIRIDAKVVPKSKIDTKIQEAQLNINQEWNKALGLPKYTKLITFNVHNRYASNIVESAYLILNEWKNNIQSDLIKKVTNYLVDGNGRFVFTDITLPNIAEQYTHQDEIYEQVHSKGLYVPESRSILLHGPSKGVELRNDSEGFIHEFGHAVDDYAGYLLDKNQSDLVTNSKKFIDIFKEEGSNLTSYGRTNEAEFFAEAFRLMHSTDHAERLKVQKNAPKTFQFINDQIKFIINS
# Autofluor counter – flagged as autofluorescent in microsphere protease counterscreen; actives 3.1% (n = 360,000); fluorescence intensity (concentration not given with the values); AID 624483; compound autofluorescence counterscreen, microsphere flow cytometry; hits give high values; in the data active = fluorescence intensity above about 16000; inconclusive = no clear call, values can overlap the other calls
# * hit, by the source's call; ? = inconclusive; / = no result shown. Hits are enriched below; roughly 6.7% of the tested compounds scored in any of these assays. Cut-off read from the data, not from the text of the source, unless noted: active = inhibition above about 30%; inconclusive = no clear call, values can overlap the other calls; inactive = below that.
SMILES,Mtb FBA inh,GDH-TPI inh,BoNT-F LC inh,BoNT-A LC inh2,Anthrax LF prot,Autofluor counter
COc1cccc(-c2nnc(SCC(=O)OC(C)C)n2N)c1,-3,2,-2,-1,-3,19700*
COc1ccccc1NC(=O)C1CCN(c2ncccn2)CC1,2,6,-2,-1,-3,21787*
O=C(CSc1n[nH]c(=O)[nH]c1=O)N/N=C/C=C\c1ccccc1,-4,13,-10,0,1,3814
CCC(=O)Nc1c(OC(=O)CC)ccc2c(C)cc(=O)oc12,140*,10,1,0,-4,4216
COc1ccccc1Oc1coc2cc(OC(=O)N3CCOCC3)ccc2c1=O,-2,1,2,3,5,22043*
COc1ccc(CC2(CO)CCN(C(C)COc3ccccc3)CC2)cc1 (stereo unspecified),3,-4,-2,0,1,4832
O=C(C1CCC(=O)N1Cc1ccccc1Cl)N1CCC2(CC1)OCCO2 (stereo unspecified),6,7,8,5,0,20370*
Cc1ccccc1Nc1ncccc1C(=O)N1CCOCC1,1,-1,5,0,-15,8538
CC(C)NC(=O)Cn1c(SCC(=O)N2CCc3ccccc3C2)nc2ccccc21,1,4,-7,-3,-1,20580*
CCCCCCn1c(CN2CCN(Cc3ccccc3)CC2)nc2c1c(=O)n(C)c(=O)n2C,2,-8,-3,-1,-1,20131*
N#CC(c1ccccn1)(c1ncc(C(F)(F)F)cc1Cl)N1CCOCC1 (stereo unspecified),1,10,1,?,-7,22287*
CCc1c(O)nc(SCC(=O)c2ccccc2)n(-c2ccccc2)c1=O,1,13,?,-10,-8,4348
N#C/C(=C\c1c[nH]c2ccc(Br)cc12)c1ccccn1,6,15,-18,2,4,3892
CN(C)CCCNc1oc(-c2ccc(Cl)cc2)nc1S(=O)(=O)c1ccccc1,5,11,-14,-1,-6,3640
COc1ccccc1C(=O)NC(CCSC)C(=O)NCC(c1ccco1)N(C)C (stereo unspecified),-3,-17,-3,-1,-1,21152*
C#CCOCCOCCOCCNc1nc(N2CCN(C(=O)[C@H](CCC(=O)O)n3cc(CN)nn3)CC2)nc(N2CCN(C(=O)[C@H](CCCCN)n3cc([C@@H](N)CC(N)=O)nn3)CC2)n1,0,15,-7,-1,1,2977
CCc1nn2c(=O)cc(CSc3nc(C)cc(=O)[nH]3)nc2s1,-1,13,0,-1,-11,5855
COc1cc2c(cc1OC)-c1cc(OCc3ccccc3Cl)nc(=O)n1CC2,99*,29,-4,-1,-2,10447
CCc1nc(Nc2ccc3c(c2)OCCO3)c2oc3ccccc3c2n1,-1,33*,-8,-3,-4,17390*
c1ccc2c(c1)-c1cccc3cccc-2c13,10,8,0,0,-3,5579
CC1Oc2ccccc2N(CC(=O)Nc2ccc3c(c2)OCCO3)C1=O (stereo unspecified),0,-8,-4,-1,-3,11423
O=C(CNC(=O)c1ccco1)OCC(=O)c1ccc(Br)cc1,2,7,-31,-8,5,3616
CCCn1c(Nc2nc3ccccc3n2C)nc2ccccc21,5,18,28,3,0,10831
CC(=O)C1=C(O)C(=O)N(c2ccc(S(N)(=O)=O)cc2)C1c1cccc([N+](=O)[O-])c1 (stereo unspecified),4,23,2,-1,4,4060
O=C(NNc1cccc(Cl)n1)c1ccccc1CC[N+](=O)[O-],2,-1,5,1,-4,3156
SMILES,Mtb FBA inh,GDH-TPI inh,BoNT-F LC inh,BoNT-A LC inh2,Anthrax LF prot,Autofluor counter
CCC(C)NC(=O)C1CCCCN1S(=O)(=O)c1ccc(F)cc1 (stereo unspecified),2,7,0,0,-1,11219
O=C(Nc1cccc2ccccc12)/C(=C/c1ccc([N+](=O)[O-])cc1)NC(=O)c1ccccc1,-2,17,25,34*,18,7715
Cc1ccsc1C1C2=C(CCCC2=O)Nc2ncnn21 (stereo unspecified),1,7,-3,0,2,22735*
Fc1ccccc1NC(=S)NCCc1cccc(Cl)c1,0,6,1,2,-1,5266
O=C(c1noc2c1CCCC2)N1CCN(Cc2ccccc2)CC1,-1,-5,-5,0,0,10977
CCCCCN1C(=O)/C(=C/c2c(N3CCc4ccccc4C3)nc3ccccn3c2=O)SC1=S,1,4,-23,25,-1,21934*
CCOC(=O)c1c(N)c(C#N)cn1-c1ccccc1,3,21,-7,-1,-2,8455
Fc1ccccc1-c1nc2ccccc2[nH]1,24,-3,-2,-1,-5,3357
Cc1cc(N2CCN(c3ccccc3)CC2)n2nnnc2n1,5,2,5,1,4,2712
COc1ccc(-c2noc(-c3ccccc3C(=O)Nc3cccnc3)n2)cc1OC,-2,-6,0,1,-2,10214
COC(=O)c1ccc(C(=O)OC)c(NC(=S)N2CCN(c3ccccc3)CC2)c1,30*,16,-11,-1,-3,7741
CCOc1cccc(CNCCNC(=O)c2nonc2N)c1,4,5,-5,0,1,22612*
CCCn1c(SC/C(O)=C(\C#N)c2nc3ccccc3[nH]2)n[nH]c1=O,-4,15,-8,1,-1,2296
CC1=N/C(=C\c2ccc(OC(C)C)cc2)C(=O)N1c1ccc(C(=O)O)cc1,1,33*,0,-1,0,2166
CCOC(=O)c1oc2ccc3c(c2c1C)C(=O)CC1(CCN(C(=O)OCC)CC1)O3,7,-3,-2,0,3,2930
COCCCNC(=O)CN1CCN(Cc2ccc(Cl)cc2)C1=O,-3,9,-4,0,-8,5497
Cn1nnnc1NC(=O)c1ccccc1Cl,-1,-7,?,0,-12,3804
COc1cc(/C=C(/C#N)c2ccc(F)cc2)ccc1OCc1ccc(C(=O)O)o1,1,45*,2,-1,-11,10475
CCN(CC)c1ccc(/C=N/NC(=O)c2ccccn2)cc1,-1,18,0,0,?,4008
O=C(CSc1nnc(CNC(=O)c2c(F)cccc2Cl)o1)Nc1ccc2c(c1)OCO2,95*,-3,-8,0,-4,4504
COc1ccc(/C=C(\NC(=O)c2ccccc2)C(=O)N/N=C/c2sccc2C)cc1,2,40*,0,3,0,2670
Cc1nc2c(C(=O)NCCC3=CCCCC3)c[nH]n2c(=O)c1Cl,21,9,2,2,-1,23190*
Cn1c(C(=O)NCc2ccc3c(c2)OCO3)cc2sccc21,0,2,-5,-3,-1,17632*
